Source: PubChem BioAssay AID488839 (Broad Institute, 2010)
The whole screen tested about 330,000 compounds, of which about 35 (0.01%) were called active.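 The calls were made as follows: active = highest replicate inhibition of at least 50% and at least 75% of replicates reaching 50%; inconclusive = only one of the two criteria met; inactive = both criteria failed.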 A selection follows.

target: Cyclin-dependent kinase 5 (Homo sapiens) + Cyclin-dependent kinase 5 activator 1 (Homo sapiens) (UniProt Q00535+Q15078); test: inhibitors of human CDK5/p35 kinase, primary screen, biochemical, single concentration (AID 488839); settings: Recombinant CDK5/p35, ADP-Glo luminescence, 60 min; at 10 µM; active compounds read high;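 also: plate controls were DMSO neutral control for no effect and GW8510 at 10 µM for full effect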
Sequence (Q00535 whole entry, looked up): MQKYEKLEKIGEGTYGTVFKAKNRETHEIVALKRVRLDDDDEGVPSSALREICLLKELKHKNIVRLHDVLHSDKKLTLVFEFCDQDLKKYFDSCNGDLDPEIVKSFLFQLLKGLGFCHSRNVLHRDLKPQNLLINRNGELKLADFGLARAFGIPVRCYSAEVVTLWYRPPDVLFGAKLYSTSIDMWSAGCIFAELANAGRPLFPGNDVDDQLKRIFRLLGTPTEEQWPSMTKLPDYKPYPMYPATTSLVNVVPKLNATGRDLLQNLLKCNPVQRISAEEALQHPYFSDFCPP
Sequence (Q15078 whole entry, looked up): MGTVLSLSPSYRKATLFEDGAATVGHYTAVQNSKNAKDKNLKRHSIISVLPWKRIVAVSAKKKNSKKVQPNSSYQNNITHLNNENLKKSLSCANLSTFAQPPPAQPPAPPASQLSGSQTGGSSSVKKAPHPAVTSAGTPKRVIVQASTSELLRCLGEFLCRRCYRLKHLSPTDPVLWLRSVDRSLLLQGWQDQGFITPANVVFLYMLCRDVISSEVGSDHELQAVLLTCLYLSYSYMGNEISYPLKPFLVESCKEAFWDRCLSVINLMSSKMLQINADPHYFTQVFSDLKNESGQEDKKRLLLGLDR

inhibition, inactive:
CC(C)[C@@H](C(=O)O)N(Cc1cccc(CN([C@H](C(=O)O)C(C)C)S(C)(=O)=O)c1)S(C)(=O)=O -2.67%
Cc1cc(-c2csc(N)n2)c(C)n1-c1ccccc1 0.604%
CCCN1C2=C(C(=O)CCC2)C(c2ccc(O)c(Br)c2)C2=C1CCCC2=O 2.42%
CC(Oc1cccc(Cl)c1)C(=O)Nc1ccc(S(=O)(=O)Nc2ncccn2)cc1 (centres undefined) -1.05%
COc1cc(OC)cc(-c2c(C#Cc3ccsc3)c3cc(-c4ccc(OC)cc4F)ccc3n2C)c1 2.95%
O=C1COc2ccc(S(=O)(=O)NCCc3ccc(Cl)cc3)cc2N1 -4.51%
Cc1cccc(N2O[C@H]3C=CC2CCCC3)n1 -0.772%
NS(=O)(=O)c1ccc(CCNC(=O)NC2CCCCC2)cc1 -0.391%
COc1cc(OC)c(C2=NOC(C(=O)Nc3c(C)n(C)n(-c4ccccc4)c3=O)C2)cc1Cl (centres undefined) -0.625%
CCCCc1ccc(S(N)(=O)=O)cc1 0.729%
COc1ccc2c(c1)C=CC1(O2)N(CCO)c2ccccc2C1(C)C (centres undefined) 1.4%
CC(/C=C/C1(O)C(C)CC(=O)CC1(C)C)OC1OC(CO)C(O)C(O)C1O (centres undefined) -0.525%
Cc1ccc(C(=O)N/C(=C/c2ccco2)C(=O)NCCc2c[nH]c3ccccc23)cc1C 2.98%
CCOc1ccc(C(=O)NCC(=O)N2CCN(c3ccc(C(F)(F)F)cn3)CC2)cc1 -6.9%
COc1ccccc1OCCNC(=O)C(CCSC)NC(=O)COc1ccccc1 (centres undefined) 1.86%
O=C(C1CCCO1)N(Cc1ccccc1)c1ccccc1 (centres undefined) -1.15%
O=C(Nc1ccn(CCCNCc2ccc3[nH]ccc3c2)c(=O)n1)OCc1ccccc1 1.87%
O=C(CNC(=O)c1ccc2ccccc2c1)Nc1ncccc1O -1.57%
COc1cc(C2/C(=C(\O)c3ccc4c(c3)CC(C)O4)C(=O)C(=O)N2c2nnc(C)s2)cc(OC)c1OC (centres undefined) -1.78%
COc1cc(S(=O)(=O)N2CCOCC2)ccc1NC(=O)COc1ccc(N(C)S(=O)(=O)c2ccc(C)cc2)cc1 -0.554%
O=S(=O)(NCc1ccccc1Cl)c1cnc[nH]1 0.727%
O=C(OCC(=O)N1CCN(C(=O)c2ccco2)CC1)c1c(Cl)cccc1Cl 0.768%
O=c1c2ccccc2ncn1CCc1ccncc1 1.49%
CCOc1ccc(S(=O)(=O)N/N=C(\C)c2ccc(Cl)c(Cl)c2Cl)cc1 1.98%
CN(C)C1=NC[C@H](Cc2ccccc2)N1CCc1ccc(F)cc1 0.95%
O=S(=O)(/N=C(/Nc1ccccc1)c1ccccc1)c1cccs1 0.387%
OCc1nc(CO)n(Cc2ccccc2)n1 -0.111%
COc1ccc(CCNC(=O)C(=O)NCC2OCCN2S(=O)(=O)c2ccc(OC)c(C)c2)cc1 (centres undefined) 1.39%
O=C(OCC(=O)N1CCCC1)c1ccc(Cl)nc1 1.02%
CCCCC(=O)Nc1nnc(S(=O)(=O)N(C)Cc2ccco2)s1 1.6%
CCn1cc(CN2CCCC(CNS(=O)(=O)Cc3ccccc3)C2)cn1 (centres undefined) 0.0333%
CCc1[nH]nc(C(=O)N2CCCC(CNS(=O)(=O)c3cccs3)C2)c1C (centres undefined) 0.235%
CCN1C(=O)CS/C1=N\c1nccs1 0.817%
O=C(c1cccs1)C1C(c2ccc(Br)cc2)NC(=S)NC1(O)C(F)(F)F (centres undefined) 1.75%
CCc1ccc(-c2cc(C(=O)NN3CCN(C)CC3)c3ccccc3n2)cc1 2.52%
Cc1oc(C(N)=O)cc1COc1ccc(C(N)=O)cc1 1.55%
O=C(CNCc1ccc(F)cc1)Nc1ccccc1-c1ccccc1 0.549%
S=C(NCC1CCCO1)N1CCN(c2ccc(Cl)c(Cl)c2)CC1 (centres undefined) -0.238%
COc1ccc(-c2nc3n(c2Br)CCC3)cc1 1.75%
O=C(Nc1cccc(Cl)c1)Nc1ccccc1NS(=O)(=O)c1cccs1 -1.4%
COc1ccccc1CNC(=O)COC(=O)c1cccs1 0.781%
COC(C[C@@H](O)C[C@@H](O)[C@H](C)OCc1ccccc1)OC -0.836%
N#Cc1ccccc1Sc1ccccc1C(=O)OCC(=O)NC1CCCCC1 -1.96%
O=C(CN(C(=O)c1nsc(Cl)c1Cl)c1cccc(F)c1)NC1CCCC1 0.211%
NC1=NC(=O)C2(COC(c3ccccc3Cl)OC2)S1 (centres undefined) 0.407%
Cn1c(=O)c([N+](=O)[O-])c(Oc2ccccc2)c2ccccc21 3.54%
COc1cc(CNCc2cccs2)cc(Br)c1OC -3.09%
O=S1(=O)CSCS(=O)(=O)C1 -3.39%
Cc1nn(C)c(C)c1C(C)NC(=O)c1ccc(OC2CCN(Cc3ccccn3)CC2)cc1 (centres undefined) -0.745%
Cc1cccc(N(Cc2ccccc2)C(=O)c2cc(S(=O)(=O)N3CCOCC3)ccc2F)c1 -2.98%
CCCCNC(=O)N(O)C1N(/N=C/c2ccc(N(C)C)cc2)C(=S)SC1(C)C (centres undefined) -0.992%
Cc1ccc(-c2csc(N(Cc3ccco3)C(=O)c3cccs3)n2)cc1 0.457%
c1cc(-n2cnnn2)ccc1NC1=NCCC1 -1.51%
CCc1ccccc1N(CC(=O)N1CCN(c2ccccc2F)CC1)S(C)(=O)=O 0.372%
O=C(CCn1c(=S)[nH]c2cc3c(cc2c1=O)OCO3)NCc1ccc(Cl)cc1 1.02%
Cc1cccc(C)c1NC1=NC(=S)N(c2ccc(N(C)C)cc2)C1(C)C -0.0411%
COC(=O)c1sc(C(F)(F)F)c(-c2ccccc2)c1S(=O)(=O)N(C)C -0.853%
CCOC(=O)c1nc(-c2ccc3c(c2)OCO3)[nH]c1C -1.03%
CC(=O)NC(CC(=O)Nc1nc(-c2ccccc2)c(C(C)=O)s1)c1ccccc1 (centres undefined) 0.222%
